# From PubChem BioAssay (NCI)
# About 83,000 compounds went through this panel and 20% of them were active in at least one assay; those are over-represented in the sample as a whole.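 Cell lines were cultured in 96-well plates, exposed to a single compound concentration, and assessed for percent growth 48 hours later.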 Unmarked numbers belong to inactive results. Activity calls are given as the source filed them. The calls were made as follows: active = growth percent below 10; inactive = the rest.
# Key:
# Assay in all cases: NCI-60 one-dose screen, 48 h (100 = growth as untreated, 0 = no growth, -100 = all killed)
# Settings in all cases: 10 µM unless noted
# NCI-H23 lung = test system: NCI-H23 lung
# NCI-H226 lung = test system: NCI-H226 lung
# NCI-H322M lung = test system: NCI-H322M lung
# HOP-62 NSCLC = test system: HOP-62 NSCLC
# NCI-H460 lung = test system: NCI-H460 lung
# HOP-92 NSCLC = test system: HOP-92 NSCLC
# NCI-H522 lung = test system: NCI-H522 lung
# A549/ATCC NSCLC = test system: A549/ATCC NSCLC
# 786-0 renal = test system: 786-0 renal
# COLO 205 colon = test system: COLO 205 colon
# DU-145 prostate = test system: DU-145 prostate
# K-562 leukemia = test system: K-562 leukemia
# MALME-3M melanoma = test system: MALME-3M melanoma
# MDA-MB-231 breast = test system: MDA-MB-231 breast
# RXF 393 renal = test system: RXF 393 renal
# SF-268 CNS = test system: SF-268 CNS
# SF-295 CNS = test system: SF-295 CNS
# SF-539 CNS = test system: SF-539 CNS
# UACC-257 melanoma = test system: UACC-257 melanoma
# M14 melanoma = test system: M14 melanoma
SMILES,growth (NCI-H23 lung),growth (NCI-H226 lung),growth (NCI-H322M lung),growth (HOP-62 NSCLC),growth (NCI-H460 lung),growth (HOP-92 NSCLC),growth (NCI-H522 lung),growth (A549/ATCC NSCLC),growth (786-0 renal),growth (COLO 205 colon),growth (DU-145 prostate),growth (K-562 leukemia),growth (MALME-3M melanoma),growth (MDA-MB-231 breast),growth (RXF 393 renal),growth (SF-268 CNS),growth (SF-295 CNS),growth (SF-539 CNS),growth (UACC-257 melanoma),growth (M14 melanoma)
CCCCCCCCNC(=O)C(C)C,94.6%,96.4%,107%,104%,98.3%,90%,92.5%,102%,107%,108%,105%,108%,106%,109%,93%,104%,100%,96.9%,108%,95.5%
OCCOc1ccc(-c2cc(-c3ccccn3)nc(-c3ccccn3)c2)cc1,18.5%,0.498% (active),9.08% (active),4.56% (active),0.477% (active),-1.12% (active),-18.8% (active),4.79% (active),1.56% (active),0.364% (active),-10.2% (active),-2.31% (active),17.3%,21.4%,2.52% (active),15%,14.6%,-6.53% (active),1.35% (active),-62.5% (active)
COc1ccc(C)cc1NC(=O)SC(C)C,102% [100 µM],89.6% [100 µM],104% [100 µM],97% [100 µM],103% [100 µM],103% [100 µM],88.7% [100 µM],104% [100 µM],102% [100 µM],132% [100 µM],103% [100 µM],92.5% [100 µM],98.8% [100 µM],92.1% [100 µM],102% [100 µM],97.3% [100 µM],105% [100 µM],97.6% [100 µM],98.8% [100 µM],110% [100 µM]
CC(C)OCC(CCl)OC(=O)Nc1ccccc1 (stereo not given),93%,100%,99.4%,104%,105%,89.5%,98.4%,102%,100%,111%,106%,103%,92.7%,94.8%,113%,101%,108%,98.1%,102%,107%
Cc1onc(-c2c(F)cccc2Cl)c1-c1ncc(-c2ccc(Br)cc2)o1,42.1%,73.1%,61.9%,59.3%,4.75% (active),61.3%,41.9%,41.7%,10.7%,49.6%,50%,24%,45.2%,52.3%,58.7%,43.1%,36.4%,39.6%,23.7%,54.3%
CCOC(=O)C1(N)CCCCC1,96.8%,98.6%,107%,102%,112%,102%,96.8%,100%,101%,110%,112%,116%,100%,102%,121%,102%,95.4%,96.9%,107%,93.8%
CN1C(=O)NC(c2ccc(Cl)cc2)(c2ccc(Cl)cc2)C1=O,98.2%,94.1%,119%,125%,111%,58.4%,108%,115%,106%,122%,102%,70.1%,108%,99.8%,62%,102%,102%,111%,118%,100%
CCOC(=O)CNC,101%,98.8%,96.9%,106%,106%,91.1%,123%,87.8%,101%,116%,116%,96.8%,114%,97.8%,108%,115%,96.7%,99.7%,81.7%,104%
NCCCN1CCCC1=O,101%,109%,96.9%,112%,113%,105%,92.6%,91%,105%,111%,114%,114%,99.1%,108%,122%,113%,111%,109%,97.3%,113%
OCCc1ccc(Cl)cc1,104%,99.9%,101%,95.9%,109%,105%,89.8%,88.8%,95.6%,109%,109%,99.9%,99.5%,96.9%,112%,99.9%,94.9%,93.9%,86.6%,99.2%
CCCCCCCCCCCCCCCCCC(=O)NCCNC(=O)CCCCCCCCCCCCCCCCC,95.2%,107%,72.4%,89.8%,98.8%,37.4%,98.7%,94.5%,91.9%,84.5%,97.5%,57.4%,93.5%,75.3%,109%,89.3%,100%,96.9%,105%,95.6%
CCOC(=O)N[C@H]1CCc2cc(OC)c(OC)c(OC)c2-c2ccc(SC)c(=O)cc21,27.4%,-7.68% (active),30.7%,30.1%,2.01% (active),29.4%,-8.99% (active),17.3%,15.6%,-4.99% (active),0.871% (active),9.44% (active),51.4%,-22% (active),10.7%,23%,3.33% (active),-21.9% (active),71%,4.1% (active)
COC(=O)Cc1cc(COC(C)=O)ccc1C,104%,107%,110%,110%,109%,79%,99.2%,99.1%,100%,120%,116%,108%,110%,125%,107%,113%,121%,111%,108%,106%
C=C1C(=O)C2CCC1C2 (stereo not given),107%,99.8%,97.5%,102%,113%,102%,91.8%,98.4%,92.8%,112%,98.4%,92.6%,93.6%,103%,112%,88.9%,102%,105%,105%,96.5%
CCCC(=O)c1cccs1,95.3%,93.2%,112%,99.9%,105%,84.7%,107%,99.3%,92.1%,111%,109%,112%,107%,104%,102%,105%,95.7%,93.7%,92.5%,105%
